In the supplement of paper PMC7411054:
Counter-ions that a name gives are not always drawn.

tested on: WPMY1-ACTB-RAB5A; assay: phenotypically active (imaging signature differs from DMSO and reproducible) at any of 0.3-9 uM (binary (1 = active, 0 = inactive)); higher = active; conditions: treatment time: 24 h
Outline: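 Four wells per concentration (0.3, 1, 3 or 9 µM) were treated for 24 h in each of fifteen gene-edited reporter lines from A549, HepG2 and WPMY1 cells, then imaged live. After normalising live-cell features to solvent control wells, deviation was defined as ≥3 of 4 wells lying past the 95th percentile of control Euclidean distances. Reproducibility was defined as a median replicate Pearson correlation above the 95th percentile of non-replicates. Both had to hold for phenotypic activity.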

Phenotypically active, active:
Nc1nc(Cl)nc2c1ncn2[C@@H]1O[C@H](CO)[C@@H](O)[C@@H]1F [clofarabine] 1
Cc1nc(Nc2ncc(C(=O)Nc3c(C)cccc3Cl)s2)cc(N2CCN(CCO)CC2)n1 [dasatinib] 1
O=C(NCc1cccc(O)c1)Nc1nc(-c2ccncc2)cs1 [RKI 1447 dihydrochloride] 1
CC(C)n1nc(-c2cc3cc(O)ccc3[nH]2)c2c(N)ncnc21 1
COc1ccc(-c2ccc3ncc4c(c3c2)n(-c2ccc(N3CCNCC3)c(C(F)(F)F)c2)c(=O)n4C)cn1 1
CC(C)(C)c1cnc(CSc2cnc(NC(=O)C3CCNCC3)s2)o1 1
O=C(O)c1ccc(Nc2ncc3c(n2)-c2ccc(Cl)cc2C(c2c(F)cccc2F)=NC3)cc1 1
COc1ccc(S(=O)(=O)N(C(C)=O)c2ccccc2/C=C/c2cc[n+]([O-])cc2)cc1 1
CC(C)(C)Nc1nc(Nc2ccc(C(N)=O)cc2)cc(N)c1C#N 1
Nc1cccc(-c2cc3c(Oc4cccc(O)c4)ncnc3[nH]2)c1 1
c1ccc2c(c1)Cc1c(Nc3ccc4c(c3)OCCO4)n[nH]c1-2 1
Cc1c(NC(=O)OC[C@@H]2COCCN2)cn2ncnc(Nc3ccc4c(cnn4Cc4cccc(F)c4)c3)c12 1
CCC(=O)N1CCN(c2ccc(-n3c(=O)ccc4cnc5ccc(-c6cnc7ccccc7c6)cc5c43)cc2C(F)(F)F)CC1 [Torin 1] 1
COc1c(Nc2cc(C)[nH]n2)nc(Sc2ccc(S(=O)(=O)Cc3cccc([N+](=O)[O-])c3F)cc2F)nc1N1CCOCC1 [Centrinone] 1
